Source: PubChem BioAssay (NCATS)
Results filed as inconclusive are left out. Calls of active or inactive are those of the source. Unless noted, the call rests on the fitted dose curve; in most records, active means well fitted curve in the direction sought with a large enough effect; inconclusive means small, poorly fitted or top-dose-only effect, or another doubt; inactive means no such curve, though single readings can be large; an effect the other way counts as inactive or inconclusive.

Key:
[1] = S16 Schwann cell viability assay (CellTiter-Glo assay) (AID 624031);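 further: native untransfected S16 rat Schwann cells; cellular ATP luminescence as a viability measure; series mostly up to about 58 µM; nearly all actives have a fitted effect of over 70% in size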
How it was run: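 Rat S16 Schwann cells without reporter constructs received compound or DMSO for 24 h at 37 °C under 5% CO2. Cellular ATP was then quantified by CellTiter-Glo luminescence, with vehicle wells defined as 0% activity and cell-free wells as reference.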

[2] = S16 Schwann cell PMP22 intronic element firefly luciferase assay (AID 624032); conditions: S16 rat Schwann cells, PMP22 element FLuc, 24 h; further: potency means the concentration at half of the fitted maximal effect; nearly all actives have a fitted effect of over 30% in size
From the text: Charcot-Marie-Tooth-Association [CMTA]
National Center for Advancing Translational Sciences [NCATS]
Charcot-Marie-Tooth (CMT) disease was first characterized by Jean-Martin Charcot and Pierre Marie in France and, independently, by Howard Henry Tooth in England in 1886. CMT is one of the most common inherited neurological diseases, affecting approximately 1 in 2,500 Americans. […] The most prevalent type of CMT is known as CMT1A and caused by a duplication of the PMP22 gene which leads to over-expression of this protein. PMP22 is a glycosylated intrinsic membrane protein accounting for 2-5% of the myelin protein content, and its over-expression results in demyelination and subsequently axonal loss. […]
The FLuc-expressing S16 cells were seeded in white solid 1536-well plates at between 500-750 cells/4uL in DMEM medium containing 10% FBS, w/o phenol red. […] Luminescence was measured on a ViewLux plate reader (Perkin Elmer). The % activity was determined by normalizing to the average readings of PTC124 (a positive control) - treated cells relative to DMSO-treated cells (0% Activity). The concentration-effect curves were then classified based on curve quality (r2), response magnitude and degree of measured activity.

[3] = S16 Schwann cell PMP22 intronic element beta-lactamase assay (AID 624044; calls by dose curve; further: potency means the concentration at half of the fitted maximal effect; nearly all actives have a fitted effect of over 15% in size); conditions: S16 rat Schwann cells, PMP22 element beta-lactamase FRET, 24 h
How it was run: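 Beta-lactamase reporter under a PMP22 intronic regulatory element in stable S16 rat Schwann cells; 24 h compound exposure. 460 nm blue signal normalized between DMSO (0%) and potassium clavulanate, with 535 nm FRET tracking viability; curves classed by r2 and response.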

## CC(=O)O[C@H]1C(=O)[C@@]2(C)[C@H]([C@H](OC(=O)c3ccccc3)[C@]3(O)C[C@H](OC(=O)[C@H](O)[C@@H](NC(=O)c4ccccc4)c4ccccc4)C(C)=C1C3(C)C)[C@]1(OC(C)=O)CO[C@@H]1C[C@@H]2O
[1]
  outcome: inactive

## CC[C@]1(O)CC2CN(CCc3c([nH]c4ccccc34)[C@@](C(=O)OC)(c3cc4c(cc3OC)N(C)[C@H]3[C@@](O)(C(=O)OC)[C@H](OC(C)=O)[C@]5(CC)C=CCN6CC[C@]43[C@@H]65)C2)C1 (stereo partly drawn)
[2]
  Potency: 721 nM (active)
[3]
  Potency: 224 nM (active)
